Assay outcomes (PubChem)
HT1080-NT tox: kills 2HG-producing HT-1080-NT fibrosarcoma cells; HT-1080-NT fibrosarcoma viability, CellTiter-Glo ATP luminescence, 48 h; Potency, µM (series often up to 46.1 µM), without a hit: top-dose activity, negative = less viability, hits mostly cytotoxic; 360,000 compounds, 1.6% hits;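 also: NT is the 2HG producing partner of a matched IDH1 knockdown line; potency is read from the fitted curve at half-maximal effect; 0% = DMSO-treated cells and -100% = media-only wells without cells; nearly all actives have a fitted effect of over 55% in size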
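750 cells/well, RPMI + 5% FBS; 2 h settle, compound pin-transfer, 48 h at 37 degrees C. CellTiter-Glo 10 min RT, luminescence. Normalized to DMSO and media-only wells.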
HT1080 IDH1KD tx: toxicity to HT-1080 IDH1 knockdown cells (counter line); HT-1080 IDH1 knockdown viability, ATP luminescence, 48 h; 360,000 compounds, 2% hits; Potency, µM (top dose mostly 46.1 µM), inactives show at the highest dose activity, negative = toxicity, hits mostly cytotoxic; AID 686971;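 also: potency is read from the fitted curve at half-maximal effect; 0% = DMSO wells and -100% = cell-free medium wells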
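HT-1080-IDH1KD cells (IDH1 knocked down), 750/well in RPMI with 5% FBS, treated with compound 48 h at 37 degrees C. Viability by CellTiter-Glo luminescence, normalised to DMSO and no-cell wells; concentration-response curves classed.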
12-LOX inh: ALOX12 (human) lipoxygenase inhibition. purified 12hLO, xylenol orange hydroperoxide absorbance. AID 1671190. Potency, µM (highest dose often 108 µM), for the others: at the highest dose activity change, negative = inhibition, hits mostly inhibitors. 580,000 compounds, 1.1% hits. P18054; also: potency is read from the fitted curve at half-maximal effect
Target sequence (P18054 whole entry, looked up): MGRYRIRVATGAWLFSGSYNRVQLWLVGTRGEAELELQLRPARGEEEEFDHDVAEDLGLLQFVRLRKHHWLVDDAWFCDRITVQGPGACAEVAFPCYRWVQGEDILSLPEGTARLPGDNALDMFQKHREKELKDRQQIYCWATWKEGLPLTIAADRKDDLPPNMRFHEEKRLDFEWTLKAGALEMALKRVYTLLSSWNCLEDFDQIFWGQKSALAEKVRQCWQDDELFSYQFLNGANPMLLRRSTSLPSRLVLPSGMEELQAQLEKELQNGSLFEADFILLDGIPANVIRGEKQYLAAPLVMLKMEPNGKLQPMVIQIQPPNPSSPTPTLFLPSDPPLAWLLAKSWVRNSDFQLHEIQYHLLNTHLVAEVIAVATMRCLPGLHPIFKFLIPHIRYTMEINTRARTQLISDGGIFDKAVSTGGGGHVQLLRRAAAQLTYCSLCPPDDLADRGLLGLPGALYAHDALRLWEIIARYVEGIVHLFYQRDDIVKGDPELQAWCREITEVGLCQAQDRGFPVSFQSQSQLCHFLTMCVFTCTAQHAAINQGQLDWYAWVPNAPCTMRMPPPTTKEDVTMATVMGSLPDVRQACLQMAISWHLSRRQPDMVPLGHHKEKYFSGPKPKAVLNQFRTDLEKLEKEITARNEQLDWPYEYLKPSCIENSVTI
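Hydroperoxide product was detected by ferrous iron/xylenol orange as the 573 to 405 nm absorbance ratio. Arachidonic acid at 40 uM (final) was turned over for 30 min at room temperature by 150 nM human 12hLO, pH 7.0 Hepes buffer, after 15 min compound preincubation.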
DT40 TDP1 no CPT: qHTS for Inhibitors of human tyrosyl-DNA phosphodiesterase 1 (TDP1): qHTS in cells in absence of CPT; 420,000 compounds, 15% hits; DT40 Tdp1-/- hTDP1 cells, no CPT, ATP luminescence, 48 h; Potency, µM (series often up to 46.2 µM), for the others: at the top dose activity change, negative = growth inhibition, hits mostly inhibitors; also: potency is read from the fitted curve at half-maximal effect; nearly all actives have a fitted effect of over 55% in size
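Readout: luminescence from CellTiter-Glo after 30 min in the dark at RT. Cells: DT40 Tdp1-/- with stable hTDP1, 400/well. Exposure: compounds alone, ≥48 hr, 37 °C.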
IL-1B inflam inh: inhibitors of inflammasome signaling (IL-1 beta secretion) | THP-1 LPS/ATP IL-1B secretion, AlphaLISA, 16 h; active compounds read low | activity change, % at 57.5 µM | 360,000 compounds, 4.7% hits | AID 743279; in the data active = activity change below about -50%; inconclusive = mostly about -30% to -49%
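THP-1 cells pretreated 1 hr with compounds (up to 57.5 uM final), then stimulated with LPS (250 ng/mL final) plus ATP (1.25 mM final); secreted IL-1B measured by AlphaLISA after 16 hr, decreased signal indicating inhibition.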
TDP1 cell CPT: growth inhibition of DT40 Tdp1-/-;hTDP1 cells with camptothecin (screen for TDP1 inhibitors). chicken DT40 Tdp1-/-;hTDP1 cells + 20 nM CPT, ATP luminescence, 48 h. Potency, µM (series often up to 46.2 µM), inactives show top-dose activity change, negative = growth inhibition, usual class: inhibitors. 420,000 compounds, 12% hits. AID 686979; also: potency is read from the fitted curve at half-maximal effect; nearly all actives have a fitted effect of over 55% in size
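Cell growth measured by CellTiter-Glo luminescence after a minimum 48 h, 37 C compound exposure with 20 nM CPT in Tdp1-knockout DT40 cells stably expressing hTDP1, seeded 400/well; qHTS titration format.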
The depositor's hits bear a star; u = inconclusive; x = no result given; [ ] = remark or other dose. The entries come from a sample that favours hits as a whole. Unless noted, calls follow the shape of the dose curve; as a rule, active = well fitted curve in the direction sought with a large enough effect; inconclusive = small, poorly fitted or top-dose-only effect, or another doubt; inactive = no such curve, though single readings can be large; an effect the other way counts as inactive or inconclusive. Unless noted, % is scaled to controls: 0 for no effect and ±100 for the full control effect.

SMILES | HT1080-NT tox | HT1080 IDH1KD tx | 12-LOX inh | DT40 TDP1 no CPT | IL-1B inflam inh | TDP1 cell CPT
COc1ccc(NC(=O)c2cccc3c(-c4ccc(OC)cc4C)coc23)cc1 | u | u | -17.0% | u | 22.5 | u
COc1ccc2ccc(O)c(CN(C)CC(=O)Nc3ccccc3C(F)(F)F)c2c1 | u | -29.9% | 7.08µM* | u | -23.2 | 20.6µM*
O=[N+]([O-])c1ccccc1S(=O)(=O)Nc1ccc(S(=O)(=O)Nc2nccs2)cc1 | -23.3% | -26.3% | u | 16.4µM* | -15.7 | u
COc1ccccc1CNC(=O)C1(CCO)CCN(c2ncccn2)C1 (configuration not stated) | x | x | 20.4% | x | x | x
CN1CCC2(CC1)CN(C(=O)Nc1ccccc1)Cc1ccccc1O2 | x | x | 45.9% | x | x | x
Cc1ccc(C(=O)CC2(O)C(=O)N(C)c3ccc(Br)cc32)c(C)c1 (configuration not stated) | 2.5% | 5.7% | 1.1% | -26.0% | -3.6 | u
Cc1ccc(/C=C2/C(=O)N(c3ccccc3)C(=S)N2C)o1 | -15.6% | -19.0% | u | 23.1µM* | 0.0 | u
O=C(CCC(=O)Nc1ccc(F)cc1)N/N=C/c1cc([N+](=O)[O-])ccc1O | -27.3% | -13.6% | -30.0% | u | 23.3 | 0.3%
c1ccc2c(c1)ncn2-c1cncnc1 | 24.2% | 18.2% | 1.1% | -3.9% | 6.1 | -13.8%
Cc1ccc2c(C)c(CCC(=O)Nc3ccc(F)cc3F)c(=O)oc2c1 | x | x | -4.9% | x | x | x
COc1cc2c(cc1OC)C(COc1ccc3c(C)cc(=O)oc3c1)N(C(=O)c1cccc(OC)c1OC)CC2 (configuration not stated) | x | x | 1.8% | 23.1µM* | x | u
O=C(C1CCC1)N1CCc2nn(Cc3ccccc3)c(=O)n2CC1 | x | x | 42.4% | x | x | x
CC(C)(C)NC(=O)NC(=O)CN1CCN(c2ncc(C(F)(F)F)cc2Cl)CC1 | -1.6% | 2.1% | -38.8% | 18.4µM* | 7.0 | u
c1ccc(C(Cc2nc(-c3ccccn3)no2)c2ccccc2)cc1 | -9.7% | -5.4% | 171.7% | 16.4µM* | -2.4 | u
CC(C)(C)c1nc(SCC(=O)Nc2nc3c(s2)CCCC3)c2ccccc2n1 | u | 1.41µM* | -6.1% | 11.6µM* | -4.3 | 14.6µM*
COc1cccc(CN2CCN(C(c3ccccc3)c3ccccc3)CC2)c1O | -13.1% | -10.9% | u | 20.6µM* | -12.3 | u
O=C(COc1ccc(Br)cc1)N1CCN(c2ccc([N+](=O)[O-])c(N3CCCCC3)c2)CC1 | -7.5% | -22.9% | -32.1% | 20.6µM* | -20.4 | u
CN1C(=O)C(O)(C2COC(C)(C)CC2=O)c2ccccc21 (configuration not stated) | 17.6% | 17.4% | 154.7% | 9.2µM* | 31.6 | 14.6µM*
O=C(N/N=C/c1ccc2c(c1)OCO2)c1ccc(NC(=O)c2ccc(F)cc2)cc1 | u | -8.8% | -16.9% | u | -2.4 | u
Cc1ccc(C2CN(CCC(N)=O)C(=O)CO2)cc1 (configuration not stated) | 13.0% | 11.6% | u | 0.2% | 36.4 | -1.8%
Cc1cccc(C(=O)N2C[C@@H](CO)[C@H](c3nc(C4CC4)no3)C2)n1 | x | x | -0.5% | x | x | x
Cc1ccc(NC(=O)Cn2c(=O)oc3cc(S(=O)(=O)N4CCCC4)ccc32)cc1F | x | x | -16.8% | -20.2% | x | -20.7%
O=C1NC(=NCc2ccccc2)S/C1=C/c1ccc(O)cc1 | u | u | u | 11.6µM* | -75.9* | u
COc1ccc(C)c2sc(=NC(=O)c3ccccc3)n(C)c12 | 1.2% | 2.1% | 1.9% | 20.6µM* | 51.7 | u
COc1ccc(NC(=O)CN(c2ccc(C(C)C)cc2)S(=O)(=O)c2c(C)noc2C)cc1OC | -2.8% | 2.0% | 0.7% | u | 19.0 | u
SMILES | HT1080-NT tox | HT1080 IDH1KD tx | 12-LOX inh | DT40 TDP1 no CPT | IL-1B inflam inh | TDP1 cell CPT
CCOc1ccc(CNC2CCCCCCC2)cc1OC | -1.2% | -0.8% | 9.9% | 0.8% | u | -22.6%
CCOC(=O)c1cnc2c(Cl)cccc2c1Nc1ccc(OC)cc1 | x | x | -10.6% | x | x | x
NC(N)=Nc1ccc(C=C2C=Cc3ccccc32)cc1 | -10.6% | u | u | 9.2µM* | -68.3* | 9.2µM*
NC1=NC(=O)/C(=C/c2cccs2)S1 | 4.2% | -5.4% | 0.2% | -21.5% | -0.5 | -10.6%
O=C(c1ccc(NS(=O)(=O)c2ccccc2)cc1)N1CCOCC1 | -1.6% | -0.3% | -9.3% | 10.3µM* | -20.1 | 6.5%
CCOc1ccc(S(=O)(=O)N2c3ccccc3CC2C)cc1 (configuration not stated) | 3.16µM* | u | -14.3% | 0.92µM* | 35.8 | 0.651µM*
CCCC(C)NC(=O)C1CCN(C(C)=O)CC1 (configuration not stated) | x | x | -6.3% | x | x | x
COCC1CCCN(C(=O)c2cc(COc3ccc(C(C)=O)cc3)on2)C1 (configuration not stated) | -6.6% | -6.3% | 5.7% | -28.3% | -14.5 | -22.4%
CCCCCCCCCN(CCCCCCCCC)c1ccc(/C=C/c2ccnc3ccccc23)cc1 | x | x | x | 5.2% | x | 1.0%
COc1ccc(NC(=O)N2CCC(N3CC4CC(C3)[C@H]3CCCC(=O)N3C4)CC2)c(C)c1 (some centres not stated) | x | x | 36.5% | x | x | x
CCC(C)(C)NC(=O)c1ccc2nc(C)c(C)nc2c1 | x | x | 18.7% | x | x | x
C/C(CS(=O)(=O)c1ccc(Cl)c(Cl)c1)=N/NC(N)=S | -8.7% | -11.3% | u | 5.8µM* | 32.2 | 18.4µM*
Cc1cc(S(=O)(=O)Nc2ccc3ccccc3c2)c(C)s1 | 12.6µM* | 14.1µM* | -17.2% | 11.2µM* | 27.8 | 10µM*
